Laboratory results reported in the supplement of paper PMC11732987, “Enantioselective OTUD7B fragment discovery through chemoproteomics screening and high-throughput optimisation” (Communications Chemistry, 2025).

Tests used:
Assay in all cases: log2 ratio of Biotin-Ahx-Ub-VS probe labelling (fragment/DMSO); higher = less target engagement (more negative = stronger competition), active = hit call of the paper (q ≤ 0.05, log2 ratio ≤ -1)
Settings in all cases: compound concentration: 200 uM; treatment time: 3 h
OTUD6B = target: T1, OTUD6B (UniProt Q8N6M0)
T1 sequence (whole entry): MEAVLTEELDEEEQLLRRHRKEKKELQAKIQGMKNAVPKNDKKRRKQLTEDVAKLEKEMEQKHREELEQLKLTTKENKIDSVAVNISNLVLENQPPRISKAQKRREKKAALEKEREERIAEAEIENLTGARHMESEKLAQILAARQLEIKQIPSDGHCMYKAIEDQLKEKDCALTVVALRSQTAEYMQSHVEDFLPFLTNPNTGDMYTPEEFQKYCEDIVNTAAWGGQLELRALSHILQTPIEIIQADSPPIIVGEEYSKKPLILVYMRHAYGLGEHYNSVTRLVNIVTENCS
Method in brief: (§1)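 Average log2 ratios of fragment over vehicle were obtained by unpaired t-test from global-median-normalised Spectronaut label-free quantities. Proteins with ≥2 unique peptides were included. HEK293T lysate (495 µg per sample) was treated in triplicate with fragment at 200 µM or vehicle for 3 h, then with Biotin-Ahx-Ub-VS at 0.5 µM final for 1 h, and labelled DUBs were NeutrAvidin-enriched and run by diaPASEF LC-MS/MS.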

OTUD7B = target: T2, OTUD7B (UniProt Q6GQQ9)
T2 sequence (whole entry): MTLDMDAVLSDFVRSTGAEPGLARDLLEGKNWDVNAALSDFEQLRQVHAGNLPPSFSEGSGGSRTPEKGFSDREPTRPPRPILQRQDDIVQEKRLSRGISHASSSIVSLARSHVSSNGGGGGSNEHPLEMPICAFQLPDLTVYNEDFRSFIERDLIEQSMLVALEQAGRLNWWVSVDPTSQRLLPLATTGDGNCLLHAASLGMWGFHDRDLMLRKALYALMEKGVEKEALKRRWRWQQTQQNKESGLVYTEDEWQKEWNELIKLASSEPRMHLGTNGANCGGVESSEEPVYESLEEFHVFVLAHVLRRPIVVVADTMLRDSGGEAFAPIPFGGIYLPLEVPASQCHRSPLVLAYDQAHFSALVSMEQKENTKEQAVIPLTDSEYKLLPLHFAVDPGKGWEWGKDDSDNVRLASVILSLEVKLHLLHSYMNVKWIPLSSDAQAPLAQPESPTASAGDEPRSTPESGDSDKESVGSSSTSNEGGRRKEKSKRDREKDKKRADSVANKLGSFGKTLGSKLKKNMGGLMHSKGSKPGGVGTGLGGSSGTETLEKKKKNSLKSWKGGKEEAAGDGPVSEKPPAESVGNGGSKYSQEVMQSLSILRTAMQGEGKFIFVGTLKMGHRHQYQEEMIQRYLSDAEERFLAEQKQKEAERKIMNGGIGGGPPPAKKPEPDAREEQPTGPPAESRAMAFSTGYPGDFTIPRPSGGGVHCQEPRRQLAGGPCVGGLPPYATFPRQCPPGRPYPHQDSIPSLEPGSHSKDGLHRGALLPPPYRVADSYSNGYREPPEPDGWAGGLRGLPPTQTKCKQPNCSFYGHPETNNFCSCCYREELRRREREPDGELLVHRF
Method in brief: as §1

PRPF8 = PRPF8 (UniProt Q6P2Q9)
Method in brief: as §1

PSMD7 = target: T3, PSMD7 (UniProt P51665)
T3 sequence (whole entry): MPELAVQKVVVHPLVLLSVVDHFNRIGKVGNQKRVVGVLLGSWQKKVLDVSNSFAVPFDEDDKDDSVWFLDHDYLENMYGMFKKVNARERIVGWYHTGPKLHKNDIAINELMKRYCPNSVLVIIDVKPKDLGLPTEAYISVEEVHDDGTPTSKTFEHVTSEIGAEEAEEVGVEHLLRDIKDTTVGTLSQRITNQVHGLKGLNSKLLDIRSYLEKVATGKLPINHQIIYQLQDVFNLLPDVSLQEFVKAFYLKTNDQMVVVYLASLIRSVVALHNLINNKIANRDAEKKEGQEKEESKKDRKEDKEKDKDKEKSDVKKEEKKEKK
Method in brief: as §1

UCHL1 = UCHL1 (UniProt P09936)
UCHL1, sequence (P09936 whole entry, looked up): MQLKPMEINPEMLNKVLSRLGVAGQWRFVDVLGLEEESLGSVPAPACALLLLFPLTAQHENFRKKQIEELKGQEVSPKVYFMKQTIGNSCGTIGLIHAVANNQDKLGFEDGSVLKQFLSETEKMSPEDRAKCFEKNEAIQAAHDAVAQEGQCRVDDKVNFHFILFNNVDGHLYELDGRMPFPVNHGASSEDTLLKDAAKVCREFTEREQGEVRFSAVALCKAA
Method in brief: as §1

UCHL3 = target: T4, UCHL3 (UniProt P15374)
T4 sequence (whole entry): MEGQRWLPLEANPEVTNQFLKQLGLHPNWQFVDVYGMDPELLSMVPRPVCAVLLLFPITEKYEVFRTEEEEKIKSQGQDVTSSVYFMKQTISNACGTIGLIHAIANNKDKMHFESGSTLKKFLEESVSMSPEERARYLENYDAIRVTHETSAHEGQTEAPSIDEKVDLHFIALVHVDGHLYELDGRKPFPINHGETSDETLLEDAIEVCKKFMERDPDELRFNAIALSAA
Method in brief: as §1

UCHL5 = target: T5, UCHL5 (UniProt Q9Y5K5)
T5 sequence (whole entry): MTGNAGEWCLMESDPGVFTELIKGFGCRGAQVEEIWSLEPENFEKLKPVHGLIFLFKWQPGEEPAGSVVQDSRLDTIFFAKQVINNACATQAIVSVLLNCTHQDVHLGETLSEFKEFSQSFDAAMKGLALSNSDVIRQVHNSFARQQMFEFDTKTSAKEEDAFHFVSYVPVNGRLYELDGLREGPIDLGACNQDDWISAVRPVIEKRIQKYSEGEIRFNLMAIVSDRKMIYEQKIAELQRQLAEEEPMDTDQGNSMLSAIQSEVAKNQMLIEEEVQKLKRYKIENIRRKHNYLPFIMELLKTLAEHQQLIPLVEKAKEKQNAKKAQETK
Method in brief: as §1

USP10 = USP10 (UniProt Q14694)
USP10, sequence (Q14694 whole entry): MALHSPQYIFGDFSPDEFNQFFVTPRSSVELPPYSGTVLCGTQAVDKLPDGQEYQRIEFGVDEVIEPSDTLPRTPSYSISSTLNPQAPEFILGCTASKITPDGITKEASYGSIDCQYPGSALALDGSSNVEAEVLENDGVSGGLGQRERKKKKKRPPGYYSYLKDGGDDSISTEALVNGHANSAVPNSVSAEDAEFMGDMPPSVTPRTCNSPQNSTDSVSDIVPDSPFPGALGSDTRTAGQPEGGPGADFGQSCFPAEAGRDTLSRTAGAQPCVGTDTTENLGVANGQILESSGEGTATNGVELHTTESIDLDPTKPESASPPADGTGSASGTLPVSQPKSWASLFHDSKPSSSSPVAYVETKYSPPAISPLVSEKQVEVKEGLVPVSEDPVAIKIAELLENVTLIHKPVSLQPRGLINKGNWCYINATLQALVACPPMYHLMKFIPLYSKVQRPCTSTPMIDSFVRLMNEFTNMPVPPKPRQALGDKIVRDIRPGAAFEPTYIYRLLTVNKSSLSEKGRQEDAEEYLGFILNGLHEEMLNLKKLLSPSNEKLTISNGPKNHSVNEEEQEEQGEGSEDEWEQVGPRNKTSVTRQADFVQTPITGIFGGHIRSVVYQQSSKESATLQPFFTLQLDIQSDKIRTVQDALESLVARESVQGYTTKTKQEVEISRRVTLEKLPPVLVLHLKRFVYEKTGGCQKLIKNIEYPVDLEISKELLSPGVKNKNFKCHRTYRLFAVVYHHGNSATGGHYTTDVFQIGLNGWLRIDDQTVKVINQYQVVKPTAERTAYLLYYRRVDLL
Method in brief: as §1

USP15 = target: T6, USP15 (UniProt Q9Y4E8)
T6 sequence (whole entry): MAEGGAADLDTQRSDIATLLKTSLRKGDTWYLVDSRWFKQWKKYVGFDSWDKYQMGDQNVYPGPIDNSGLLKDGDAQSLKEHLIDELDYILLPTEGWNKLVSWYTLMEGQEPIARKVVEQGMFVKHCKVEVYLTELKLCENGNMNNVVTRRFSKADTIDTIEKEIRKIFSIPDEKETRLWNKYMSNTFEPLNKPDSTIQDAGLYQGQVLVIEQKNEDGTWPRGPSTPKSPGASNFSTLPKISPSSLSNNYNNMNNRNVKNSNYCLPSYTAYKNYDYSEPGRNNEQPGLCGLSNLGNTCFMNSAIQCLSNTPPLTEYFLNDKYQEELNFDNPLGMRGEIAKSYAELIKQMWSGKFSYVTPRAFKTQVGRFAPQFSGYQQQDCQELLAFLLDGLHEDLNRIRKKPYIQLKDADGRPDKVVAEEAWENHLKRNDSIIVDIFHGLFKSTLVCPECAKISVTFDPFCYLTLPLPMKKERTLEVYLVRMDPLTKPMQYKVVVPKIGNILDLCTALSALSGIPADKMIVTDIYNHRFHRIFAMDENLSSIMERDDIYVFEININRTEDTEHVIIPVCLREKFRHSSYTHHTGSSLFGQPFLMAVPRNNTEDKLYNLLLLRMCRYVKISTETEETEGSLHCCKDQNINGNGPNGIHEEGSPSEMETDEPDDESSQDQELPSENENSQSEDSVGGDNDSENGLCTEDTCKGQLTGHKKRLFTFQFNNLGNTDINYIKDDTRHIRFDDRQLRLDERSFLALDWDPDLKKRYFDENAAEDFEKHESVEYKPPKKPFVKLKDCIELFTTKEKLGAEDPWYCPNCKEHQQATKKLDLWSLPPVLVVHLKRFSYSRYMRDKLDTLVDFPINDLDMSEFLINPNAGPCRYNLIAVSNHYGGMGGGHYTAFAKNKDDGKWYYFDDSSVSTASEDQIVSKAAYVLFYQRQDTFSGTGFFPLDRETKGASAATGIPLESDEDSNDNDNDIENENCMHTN
Method in brief: as §1

USP16 = USP16 (UniProt Q9Y5T5)
USP16, sequence (Q9Y5T5 whole entry, looked up): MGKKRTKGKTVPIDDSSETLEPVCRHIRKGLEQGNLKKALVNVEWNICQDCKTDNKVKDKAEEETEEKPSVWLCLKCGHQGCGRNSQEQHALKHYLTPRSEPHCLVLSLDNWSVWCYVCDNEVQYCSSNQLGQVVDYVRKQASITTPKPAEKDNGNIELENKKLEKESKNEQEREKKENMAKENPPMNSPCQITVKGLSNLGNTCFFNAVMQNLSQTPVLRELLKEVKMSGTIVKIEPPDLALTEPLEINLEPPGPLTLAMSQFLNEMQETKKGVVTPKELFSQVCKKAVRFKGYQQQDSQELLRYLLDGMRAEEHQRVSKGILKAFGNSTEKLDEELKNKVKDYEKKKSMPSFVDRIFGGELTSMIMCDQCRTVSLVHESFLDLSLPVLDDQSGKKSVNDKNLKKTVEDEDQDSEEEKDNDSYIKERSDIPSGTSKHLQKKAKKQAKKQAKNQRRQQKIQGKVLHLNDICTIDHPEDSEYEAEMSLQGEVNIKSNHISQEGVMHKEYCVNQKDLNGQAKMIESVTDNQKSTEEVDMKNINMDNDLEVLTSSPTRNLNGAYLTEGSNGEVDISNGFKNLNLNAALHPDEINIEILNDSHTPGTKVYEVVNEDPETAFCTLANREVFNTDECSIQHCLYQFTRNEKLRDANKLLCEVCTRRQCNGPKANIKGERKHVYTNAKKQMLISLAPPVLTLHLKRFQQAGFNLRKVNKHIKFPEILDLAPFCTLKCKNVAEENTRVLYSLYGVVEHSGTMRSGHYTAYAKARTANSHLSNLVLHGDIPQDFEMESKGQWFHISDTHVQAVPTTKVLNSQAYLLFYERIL
Method in brief: as §1

Measured: log2 ratio of Biotin-Ahx-Ub-VS probe labelling

O=C(CCl)NCCc1cccc2ccccc12
inactive: OTUD6B 0.0475 | OTUD7B -0.286 | PRPF8 0.117 | PSMD7 0.0665 | UCHL1 -0.978 | UCHL3 0.331 | UCHL5 -0.029 | USP10 -0.0479 | USP15 0.076 | USP16 -0.496
